Drawing on PubChem BioAssay (NCATS), this text covers Potency for eleven compounds.

Each structure is given as a SMILES string. Results filed as inconclusive are left out. Entries that show only a call come without a potency. The source made the active and inactive calls. Calls come from the whole dose curve; as a rule, active = well fitted inhibition curve with a large enough effect; inconclusive = small, poorly fitted or top-dose-only effect; inactive = flat fitted curve, though single readings scatter.
Potency is the fitted concentration of half-maximal effect.

The target of the test is Ubiquitin carboxyl-terminal hydrolase 1 (Homo sapiens) (UniProt O94782). Kind of test: Inhibitors of USP1/UAF1: Pilot qHTS (AID 504865). Note: nearly all actives have a fitted effect of over 35% in size. The settings on record: purified USP1/UAF1, Ub-rhodamine cleavage fluorescence; series mostly up to 114 µM. In a few lines: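 Deubiquitinase activity followed as kinetic rhodamine fluorescence release from 150 nM Ub-Rho. 1 nM USP1/UAF1 with compound, after 15 min room-temperature preincubation, in HEPES pH 7.8 buffer containing TCEP, EDTA, BSA and Tween-20.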
Sequence of Ubiquitin carboxyl-terminal hydrolase 1 (Homo sapiens) (O94782 whole entry, looked up): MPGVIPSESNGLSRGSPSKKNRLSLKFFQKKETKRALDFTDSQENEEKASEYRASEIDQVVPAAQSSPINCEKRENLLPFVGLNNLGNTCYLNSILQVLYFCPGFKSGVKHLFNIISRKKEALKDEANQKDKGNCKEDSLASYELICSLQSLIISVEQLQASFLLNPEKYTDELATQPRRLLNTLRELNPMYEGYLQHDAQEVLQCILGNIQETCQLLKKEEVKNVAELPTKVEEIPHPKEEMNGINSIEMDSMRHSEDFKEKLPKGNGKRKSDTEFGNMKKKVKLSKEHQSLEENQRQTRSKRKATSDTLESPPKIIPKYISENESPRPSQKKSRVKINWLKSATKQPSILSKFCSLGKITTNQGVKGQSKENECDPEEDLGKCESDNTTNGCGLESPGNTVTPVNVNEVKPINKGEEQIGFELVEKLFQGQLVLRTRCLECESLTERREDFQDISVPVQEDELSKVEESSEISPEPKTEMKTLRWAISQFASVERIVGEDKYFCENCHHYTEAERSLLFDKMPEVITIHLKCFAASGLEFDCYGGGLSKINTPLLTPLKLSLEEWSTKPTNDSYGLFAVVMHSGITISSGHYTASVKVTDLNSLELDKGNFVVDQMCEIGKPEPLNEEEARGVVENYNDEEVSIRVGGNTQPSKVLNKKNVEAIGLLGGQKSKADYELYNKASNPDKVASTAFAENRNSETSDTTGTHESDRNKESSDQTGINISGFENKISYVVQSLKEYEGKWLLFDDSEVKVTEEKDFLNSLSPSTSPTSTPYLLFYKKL
Background: In qHTS, concentration-response curves come from the screen itself.
For the compound `COc1c2occc2c(OC)c2c(=O)cc(C)oc12`, the Potency is 39.8 µM (active).
The result for `Oc1cc(O)c2c(c1)O[C@H](c1ccc(O)c(O)c1)[C@H](O)C2` reads “inactive”; that for `CCCCCC=CCC=CCCCCCCCC(=O)OCC`, “inactive”.
The value for `C[C@@H]1C[C@H]2[C@@H]3CCC4=CC(=O)C=C[C@]4(C)[C@@]3(F)[C@@H](O)C[C@]2(C)[C@H]1C(=O)CO` was “inactive”; that for `COc1ccc(C2C(=O)c3ccccc3C2=O)cc1` was “inactive”.
As to `CCCCC(CC)CN=C(N)NC(N)=NCCCCCCN=C(N)NC(N)=NCC(CC)CCCC` (stereo unspecified), the Potency was 22.4 µM (active).
For `Cc1cc(N)c2cc(NC(=O)Nc3ccc4nc(C)cc(N)c4c3)ccc2n1`, the Potency is 10 µM (active).
Turning to `OCc1ccccc1O`, the Potency result was “inactive”.
On to `Cc1cc(O)c(C(C)C)cc1Cl`, for which the Potency entry is “inactive”.
The value for `Cc1ccc(C(=O)C(C)CN2CCCCC2)cc1` (stereo unspecified) was “inactive”.
The value for `Nc1ccc(C(=O)Nc2ccccc2N)cc1` was “inactive”.
